Bioassay records from PubChem.
tim10-1 inh: growth inhibitors of tim10-1 mutant yeast. S. cerevisiae tim10-1 ts strain growth, BacTiter-Glo, 24 h. inhibition, % at 20 µM. 330,000 tested, 2.2% active;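 active means inhibition of at least 40%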;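 further: mutant grown at 25 °C; 0% = DMSO wells with yeast and 100% = wells holding no yeast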
tim23-1 inh: inhibits growth of tim23-1 mutant yeast; S. cerevisiae tim23-1 growth, BacTiter-Glo luminescence, 24 h; inhibition, % at 20 µM; 330,000 tested, 1.3% active; AID 463212;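 active means growth inhibition of the mutant yeast at or above 50%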;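 further: temperature-sensitive mutant grown at 25 °C; plate controls were DMSO-treated mutant yeast for no effect and medium wells lacking yeast for full effect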
SKKanGAS inh: SKKanGAS growth inhibition. S. pyogenes SKKanGAS, kanamycin growth, BacTiter-Glo, 6 h. inhibition, % at 7.5 µM. 300,000 tested, 1.3% active. AID 1662;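 active means mean replicate score, as percent of positive control median, at least 50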;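 further: strain carries kanamycin resistance gene driven by streptokinase promoter and grows in 40 µg/ml kanamycin; loss of luminescence reflects streptokinase promoter inhibition or plain growth inhibition; 0% = median of DMSO wells and 100% = positive control at its reference dose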
PfHsp90 set2: inhibits growth of yeast expressing Plasmodium falciparum Hsp90. S. cerevisiae expressing PfHsp90, BacTiter-Glo ATP, 48 h; yeast lacking PDR1 and PDR3 efflux regulators. inhibition, % at 9.4 µM. 310,000 tested, 0.32% active;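 active means every replicate shows inhibition above about 80%, whatever the replicate mean, limit read from the data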;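 further: 0% = DMSO neutral controls and 100% = 20 µM radicicol positive controls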
TIM10 inh: inhibits growth of TIM10 yeast strain | S. cerevisiae TIM10 strain growth, BacTiter-Glo luminescence, 24 h | inhibition, % at 10 µM | 330,000 tested, 1.4% active;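 active means inhibition of 40% or more at the single tested concentration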;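 further: wild-type TIM10 isogenic control strain grown at permissive 25 °C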
tim10-1 conf: confirmation of tim10-1 mutant yeast growth inhibitors | AID 463213 | shares compounds with tim10-1 inh | S. cerevisiae tim10-1 ts strain growth, BacTiter-Glo, 24 h | 7,400 tested, 56% active | inhibition, % at 20 µM;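 active means inhibition of yeast growth at or above a set limit in either of two repeat tests at 20 µM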;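 further: tim10-1 mutant grown at permissive 25 °C to find synthetic lethal compounds; 0% = DMSO yeast wells and 100% = medium wells without yeast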
Starred values were filed as active, the others as inactive; . = no result given. A selection: hits, their analogues and other compounds. The true share with any hit is near 4.4%.

SMILES | tim10-1 inh | tim23-1 inh | SKKanGAS inh | PfHsp90 set2 | TIM10 inh | tim10-1 conf
CC(=O)c1c(OCC(=O)O)ccc2c(C)cc(=O)oc12 | -1.5 | 21.0 | -4.0 | -22.3 | 11.1 | .
CC(C)=NOC(=O)c1ccc(-c2ccccc2)cc1 | 54.4* | 42.4 | 0.7 | -22.6 | 38.9 | 41.5*
COc1ccc(OCC(O)CNC(C)c2ccccc2)cc1 (stereo not drawn) | 42.2* | 18.2 | -0.2 | 21.4 | -18.2 | 2.0
CCN(C(=O)CSc1nccc(=O)[nH]1)C1CCCCC1 | 6.3 | 8.1 | . | 10.7 | 7.0 | .
CC(=O)c1cccc(NC(=S)NC(=O)c2cccc(Cl)c2)c1 | 44.9* | 36.6 | -2.5 | 1.1 | 21.4 | 14.6
Cc1nc2ccccc2c2oc(C(=O)N3CCC(C)CC3)cc12 | 46.2* | 34.1 | 5.2 | -5.3 | -3.6 | -27.9
O=C(C[n+]1ccccc1)N/N=C/c1ccc(Br)cc1 | -12.7 | -8.9 | . | -9.6 | -2.5 | .
N#CCC(=O)c1ccccc1Oc1ccc(Cl)cc1 | 49.8* | 46.9 | 16.1 | -12.1 | 21.5 | 28.7*
O=C1CC(c2ccccc2Cl)CC(O)=C1C=Nc1ccccc1 (stereo not drawn) | 44.5* | 48.6 | 2.0 | -19.0 | 26.4 | 40.6*
CC(=O)c1ccc(S(=O)(=O)N2CCN(C(=O)c3ccc(COc4ccccc4)o3)CC2)cc1 | 19.2 | 30.9 | . | . | 7.9 | .
Cc1sc(N/N=C/c2ccco2)nc1-c1ccccc1 | 42.7* | 23.9 | -10.4 | -14.3 | 37.0 | 19.5
COCCN(Cc1ccccc1)C(=S)Nc1ccc(OC(F)F)cc1 | 43.1* | 30.5 | -0.6 | 12.4 | 23.5 | 26.5
COc1cc([N+](=O)[O-])ccc1NC(=O)CSc1nc2ccccc2n1-c1ccccc1 | 6.8 | -3.6 | -11.2 | . | 2.4 | .
O=C(c1ccc(Cl)cc1)c1ccc(CN2C(=O)c3ccccc3C2=O)o1 | 41.2* | 16.9 | 6.2 | -82.0 | 23.1 | 11.8
CN(C)c1ccc([C@@H]2[C@@H]([N+](=O)[O-])[C@H]3C=Cc4ccccc4N3[C@H]2C(=O)c2ccc(Cl)cc2)cc1 | 44.8* | 33.3 | . | -5.4 | 17.3 | 25.8
CCC(CC)c1nnc(NC(=O)c2cc(-c3ccccc3)nc3ccccc23)s1 | 23.3 | 20.5 | 23.3 | -34.2 | 14.8 | .
COc1ccc(-c2cn(-c3ccccc3)nc2C(=O)O)cc1OC | 7.8 | -4.3 | 2.8 | 6.2 | 0.4 | .
CC1CCN(c2ccccc2NC(=S)NC(=O)C(C)(C)C)CC1 | 48.6* | 43.8 | 57.9* | 2.3 | 34.6 | 32.5*
Cn1c(N)c(C(=O)CSc2nnc(-c3c[nH]c4ccccc34)n2C2CC2)c(=O)[nH]c1=O | -3.9 | 8.5 | . | -20.9 | 3.9 | .
COc1ccc([N+](=O)[O-])cc1NCc1ccccc1 | 42.7* | 27.3 | 9.4 | 11.7 | 8.9 | 18.8
CC(=O)Nc1cccc(-c2cn3ccc(C)cc3n2)c1 | -0.6 | 3.9 | 2.7 | -37.2 | 3.2 | .
OCCN1CCN(Cc2cc(Cl)c3cccnc3c2O)CC1 | 33.2 | -4.2 | -8.1 | 1.3 | 15.7 | .
O=C(NCc1ccccc1)c1onc(CS(=O)(=O)c2ccc(Cl)cc2)c1C(=O)NCc1ccccc1 | -8.6 | -8.7 | 1.9 | -28.4 | -5.4 | .
CC1CCN(C2=C(NS(=O)(=O)c3ccc(Cl)cc3)C(=O)c3ccccc3C2=O)CC1 | 40.1* | 38.5 | 26.2 | -10.4 | 28.5 | 28.9
COc1ccccc1NC=C1C(=O)OC2(CCCCC2)OC1=O | 40.4* | 22.5 | -5.9 | . | 16.6 | 22.2
SMILES | tim10-1 inh | tim23-1 inh | SKKanGAS inh | PfHsp90 set2 | TIM10 inh | tim10-1 conf
COc1ccc(CN(C2CCCC2)S(=O)(=O)c2ccc(-n3cnnn3)cc2)cc1 | 40.2* | 33.9 | 4.6 | -16.7 | 34.0 | 34.7*
Cc1ccc(S(=O)(=O)N2CCc3ccccc3C2)cc1 | 14.1 | 36.8 | 9.7 | -3.1 | -2.7 | .
NNc1nc(Nc2ccccc2)nc(Nc2ccccc2)n1 | 50.5* | 43.3 | 52.3* | 14.1 | 24.7 | 42.3*
CC(NC(=S)Nc1ccc(F)cc1)c1ccccc1 (stereo not drawn) | 24.4 | 28.3 | 5.2 | -4.4 | 12.7 | .
CCOc1ccc(S(=O)(=O)N2CCN(C(=O)CCOc3ccccc3C)CC2)cc1 | 31.6 | 27.9 | 19.6 | 8.0 | 16.3 | .
COc1ccccc1-n1c(SCC(=O)Nc2cccc3ccccc23)nc(O)cc1=O | 1.0 | 16.6 | 39.6 | -1.5 | 6.0 | .
COc1ccc2cc3cc(C(=O)N(C)C4CCCCC4)oc3nc2c1 | 45.3* | 48.7 | 10.7 | -4.7 | 15.1 | -13.2
O=C(Nc1nc(-c2ccc(Cl)s2)cs1)c1cccs1 | 41.9* | 49.4 | 26.4 | 33.1 | 36.2 | 10.7
Cc1sc2ncnc(-n3nnc4ccccc43)c2c1C | 27.6 | -4.4 | -4.7 | . | -17.4 | .
COc1ccccc1N/C(=N/S(=O)(=O)c1ccc(Cl)cc1)c1ccccc1 | 40.6* | 36.8 | -1.9 | -8.6 | 26.3 | 27.6
CC(=O)NC(c1ccco1)c1cc(F)c2cccnc2c1O (stereo not drawn) | 26.6 | 30.5 | . | -30.6 | -4.7 | .
Cc1ccc(C)c(NC(=O)c2ccc(S(=O)(=O)C(F)F)cc2)c1 | -37.1 | 16.0 | -15.2 | -2.0 | -24.4 | .
COc1ccc(-n2c(C)cc(C(=O)CCl)c2C)cc1 | -42.0 | 43.8 | -20.4 | -17.4 | 3.1 | .
COc1ccccc1N1CCN(C(=O)CCCN2C(=O)c3cccc4cccc(c34)C2=O)CC1 | 44.7* | 31.2 | 2.5 | -19.1 | 27.6 | 26.5
CC1CCC2(CC1)NC(=O)N(NC(=O)C1CCN(C(=O)c3ccc(Cl)cc3)CC1)C2=O (stereo not drawn) | -17.7 | -3.4 | . | -22.2 | 1.1 | .
CCN=c1scc(-c2ccc3c(c2)NC(=O)CO3)n1N=C1CCCC1 | 11.5 | 32.7 | 11.0 | 1.7 | 12.4 | .
COc1ccc(C(=O)NC(=S)Nc2ccc(CN3CCOCC3)cc2)cc1Cl | 52.1* | 36.8 | 1.5 | -1.9 | 13.7 | -30.2
CN(c1ccccc1)S(=O)(=O)c1cccc(NC(=O)CN2C(=O)NC3(CCCC3)C2=O)c1 | 3.7 | -5.9 | . | -7.2 | 0.4 | .
Cc1cc(C)n2nc(SC(C)C(=O)N3CC(C)OC(C)C3)nc2n1 (stereo not drawn) | -8.9 | -15.8 | . | . | -14.2 | .
Cc1ccc2cc(CN(CCN(C)C)C(=S)Nc3ccccc3)c(=O)[nH]c2c1C | 40.2* | 35.5 | 0.0 | . | 11.4 | 18.4
CCOc1ccccc1CNC(=O)c1ccc(NC(=O)C2=CSCCO2)cc1 | 44.9* | 36.0 | -2.5 | -9.2 | 8.7 | 5.9
Cc1ccc2c(c1)c1c3n2CCN(C(=O)CCl)C3CCC1 (stereo not drawn) | 43.2* | 21.8 | -0.6 | 13.9 | 5.8 | 29.8
Cn1c(N)c(C(=O)CSc2nn(-c3ccc(F)cc3)c(=S)s2)c(=O)n(C)c1=O | 1.6 | -15.0 | . | -10.0 | -16.0 | .
COc1cccc(OCCc2c(C)n[nH]c2C)c1 | 14.0 | 10.3 | 6.4 | -5.2 | 10.1 | .
